# Measurements from the supplement of paper PMC6555819.
# Key:
# Experiment in all cases: PBM binding z-score (relative to random genomic background probes); higher = stronger binding; sequences stand for … in GC…GCGATTGACAGCGTAGAATGAAGG
# [1] = system: FXR:RXRa (NR concentration 270 nM, RXRa partner concentration 90 nM)
# Outline: (§1)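 Scanned fluorescence from custom Agilent 4×180K protein-binding microarrays was regression-normalized. Binding z-scores use random background probes as reference. Ligand-free nuclear receptor dimers were incubated on the arrays for 1 h and detected with antibodies against each partner (one per run).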
# [2] = system: LXRa:RXRa (NR concentration 270 nM, RXRa partner concentration 90 nM)
# Outline: as §1
# [3] = system: LXRa homodimer (NR concentration 270 nM)
# Outline: as §1
# [4] = system: LXRb:RXRa (NR concentration 270 nM, RXRa partner concentration 90 nM)
# Outline: as §1
# [5] = system: LXRb homodimer (NR concentration 270 nM)
# Outline: as §1
# [6] = system: PPARa:RXRa (NR concentration 270 nM, RXRa partner concentration 90 nM)
# Outline: as §1
# [7] = system: PPARg:RXRa (NR concentration 180 nM, RXRa partner concentration 90 nM)
# Outline: as §1
# [8] = system: PPARg:RXRa 270nM:90nM, anti-RXR (NR concentration 270 nM, RXRa partner concentration 90 nM)
# Outline: as §1
# [9] = system: PPARg:RXRa 30nM:10nM, anti-RXR (NR concentration 30 nM, RXRa partner concentration 10 nM)
# Outline: as §1
# [10] = system: PPARg:RXRa 90nM:30nM, anti-RXR (NR concentration 90 nM, RXRa partner concentration 30 nM)
# Outline: as §1
# [11] = system: PPARg:RXRa DBDmut IVT, anti-RXR (DBD mutation: RXRa K156A/R161A, NR concentration 270 nM, RXRa partner concentration 90 nM)
# Outline: as §1
# [12] = system: PPARg:RXRa IVT, anti-PPARg (NR concentration 270 nM, RXRa partner concentration 90 nM)
# Outline: as §1
# [13] = system: PPARg DBDmut:RXRa IVT, anti-PPARg (DBD mutation: PPARg1 K132A/R137A, NR concentration 270 nM, RXRa partner concentration 90 nM)
# Outline: as §1
# [14] = system: PPARg DBDmut IVT, anti-PPARg (DBD mutation: PPARg1 K132A/R137A, NR concentration 270 nM)
# Outline: as §1
# [15] = system: PPARg homodimer (NR concentration 180 nM)
# Outline: as §1
# [16] = system: PXR:RXRa (NR concentration 270 nM, RXRa partner concentration 90 nM)
# Outline: as §1
# [17] = system: PXR homodimer (NR concentration 270 nM)
# Outline: as §1
# [18] = system: RARa:RXR (NR concentration 270 nM, RXRa partner concentration 90 nM)
# Outline: as §1
# [19] = system: RARa homodimer (NR concentration 270 nM)
# Outline: as §1
# [20] = system: RARb:RXRa (NR concentration 270 nM, RXRa partner concentration 90 nM)
# Outline: as §1
Sequence,PBM binding z-score [1],PBM binding z-score [2],PBM binding z-score [3],PBM binding z-score [4],PBM binding z-score [5],PBM binding z-score [6],PBM binding z-score [7],PBM binding z-score [8],PBM binding z-score [9],PBM binding z-score [10],PBM binding z-score [11],PBM binding z-score [12],PBM binding z-score [13],PBM binding z-score [14],PBM binding z-score [15],PBM binding z-score [16],PBM binding z-score [17],PBM binding z-score [18],PBM binding z-score [19],PBM binding z-score [20]
GATAGAGGGTCAGCTAGAGGCCAGAGTATGGAAA,3.79,2.41,-0.113,2.02,-0.604,3.92,2.36,2.57,0.476,1.54,1.62,2.24,-0.25,-0.22,1.64,2.44,-0.0848,3.7,0.224,3.85
AGAATGAGGTTACAAAAGATCAGGGAAACGCTTG,1.59,6.22,-0.11,3.07,0.0675,3.05,2.31,2.26,0.772,1.54,3.87,3.13,1.47,0.745,0.909,1.23,0.246,1.88,-0.148,1.81
CCTATTGGGCCAAAGGTCATTGATTCCAATGCTC,4.7,5.15,4.17,4.72,1.02,5.83,11.8,9.98,10.5,12.1,4.3,6.28,-0.0108,0.0368,4.43,5.28,2.34,6.32,1.8,4.42
GCTAGTTGGTGAGTAAAAGGTCACACACCGGTCG,3.1,3.92,3.81,3.79,-0.0196,4.55,3.87,5.23,3.09,4.99,0.239,2.74,0.00849,0.663,3.73,4.81,0.986,5.64,0.736,4.05
CCTTACGGGTCACTGACAGGTTATGGCATTTGGA,5.56,4.1,0.253,3.08,-0.323,5.03,4.2,4.62,1.67,3.02,3.42,3.8,0.363,-0.311,3.61,3.77,-0.0581,4.95,1.29,4.04
TATACAGGGTCAAAGGCTAGAGTACGAATGTCGA,7.16,6.17,2.74,4.84,2.57,5.93,7.9,7.07,5,6.71,2.33,4.88,1.73,2.03,3.15,4.01,1.01,5.02,1.11,4.53
GATACAGGGTCAAGGCCAGCGTACGCGTATTGAT,6.93,4.12,0.203,3.86,-0.187,5.63,5.9,5.32,2.19,4.12,2.09,3.85,0.49,-0.316,2.29,3.48,0.372,4.36,1.03,4.52
TCATATAGGTAAATGCTAAGTGAAAGTCCGATCT,1.1,0.928,0.284,0.773,-0.0273,1.17,0.762,2.04,3.9,2.9,4.03,2.11,0.478,0.946,0.521,0.632,0.372,0.974,0.763,0.453
CGTCCAAGGTCAAAGGTCAGAGAAGAGATGACGG,8.35,7.24,3.55,6.68,1.89,7.26,10.7,9.26,8.39,9.75,4.12,6.13,1.12,0.47,3.77,7.04,1.67,8.89,1.92,5.97
CCTCCTGGGCCAAAAAGGTCATTGATGCCGATAA,3.19,3.89,2.81,4.12,0.202,4.47,0.997,2.63,0.448,1.63,-0.0525,1.53,-0.96,-0.947,2.51,4.62,2.5,4.44,0.621,3.9
TAGCCTAGGTCATTGGGCAAGTATAGTACGCATC,4.44,3.37,0.712,2.16,0.361,3.46,2.93,3.07,0.725,1.95,1.66,3.17,0.399,-0.561,1.19,1.64,-0.337,2.38,-0.275,3.66
CTCGAAAGGTCGTGCTCAGGTAAGTATACCAAAC,5.43,4.11,0.35,3.55,0.134,5.08,2.41,4.23,1.01,2.94,0.999,1.78,0.44,-0.41,1.63,3.24,0.482,3.73,0.0606,3.99
GCCAGTTGGTCAGTAAAAGGTCACACACCGGTCG,3.07,4.03,4.4,3.89,-0.0245,4.36,2.75,4.34,1.84,3.62,0.399,2.44,0.21,0.231,3.78,5.1,1.14,5.76,1.88,4.14
ATACCAAGGTGATCGTGAAGTCGTTGATACTAAC,0.402,0.225,0.0745,0.448,-0.0277,0.429,0.37,0.481,-0.0865,0.2,0.462,1.26,0.643,0.615,0.766,0.468,-0.0567,0.548,0.427,0.582
AGAACGAGCGCACGCTGAGTTGATAGCAGAGTAG,-0.57,-0.901,-0.709,-1.02,-1.26,-1.16,0.302,-0.706,-0.622,-0.45,-0.589,-0.892,-0.82,-1.39,-1.63,-0.74,-0.523,-0.952,-1.05,-1.05
